Here are results for 39 compounds from PubChem BioAssay (Tox21).

Where “and” joins values, the source holds several entries; their conditions need not be identical. Identical values can stand only once. The source holds several records for some structures; these can differ, active in one and inactive in another. Calls of active or inactive are those of the source. Entries that show only a call come without a potency. The call rests on the fitted dose curve.
Potency means the concentration at half of the fitted maximal effect.

Sequence of Estrogen receptor (Homo sapiens) (P03372 whole entry, looked up): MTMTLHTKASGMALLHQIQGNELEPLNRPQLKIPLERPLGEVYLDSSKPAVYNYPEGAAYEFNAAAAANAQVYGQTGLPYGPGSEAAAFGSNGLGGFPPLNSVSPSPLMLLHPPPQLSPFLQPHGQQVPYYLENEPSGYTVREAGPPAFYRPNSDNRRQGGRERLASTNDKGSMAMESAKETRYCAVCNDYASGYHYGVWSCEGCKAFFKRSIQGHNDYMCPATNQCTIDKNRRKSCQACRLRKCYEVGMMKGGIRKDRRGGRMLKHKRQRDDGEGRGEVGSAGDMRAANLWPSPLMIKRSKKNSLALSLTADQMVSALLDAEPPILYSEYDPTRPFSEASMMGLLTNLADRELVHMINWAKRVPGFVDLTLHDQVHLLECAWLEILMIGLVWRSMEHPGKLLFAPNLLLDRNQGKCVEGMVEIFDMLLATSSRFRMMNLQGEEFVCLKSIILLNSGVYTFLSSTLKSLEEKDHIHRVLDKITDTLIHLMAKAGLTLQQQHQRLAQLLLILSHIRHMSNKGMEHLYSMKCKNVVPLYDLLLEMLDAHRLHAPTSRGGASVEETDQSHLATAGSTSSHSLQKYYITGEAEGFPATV

The target in the test is Estrogen receptor (Homo sapiens) (UniProt P03372). Put plainly: qHTS assay to identify small molecule agonists of the estrogen receptor alpha (ER-alpha) signaling pathway in the presence of an antagonist (AID 1259383). Further: nearly all actives have a fitted effect of over 15% in size. On activation: top concentration of the series differs between compounds. To be noted: VM7Luc4E2 cells, ERE-luciferase, +ICI-182,780, 22 h; series mostly up to 92.4 µM. An excerpt:
National Center for Advancing Translational Sciences [NCATS] NIH Chemical Genomics Center [NCGC] U.S. Environmental Protection Agency [EPA] National Institutes of Environmental Health Sciences [NIEHS] National Toxicology Program [NTP] Assay overview: Estrogen receptor (ER), a member of nuclear hormone receptor plays an important role in development, metabolic homeostasis and reproduction. Two subtypes of ER, ER-alpha and ER-beta, have similar expression patterns with some uniqueness in both types. Endocrine disrupting chemicals (EDCs) and their interactions with steroid hormone receptors like ER causes disruption of normal endocrine function. Therefore, it is important to understand the effect of environmental chemicals in ER signaling pathway. For identifying ER agonists, VM7Luc4E2 cell line has been used in the current assay. VM7Luc4E2 cell line (provided by Denison MS, University of California) endogenously expresses full-length ER-alpha and is stably transfected with a plasmid containing four estrogen responsive elements (ERE) upstream of a luciferase reporter gene. This current screening for measuring luciferase reporter gene activity using VM7Luc4E2 cells against Tox21 10K library collection is a confirmation study on agonist mode screening in presence of ER-antagonist (ICI-182,780) at 10.0nM final concentration.
Assay Protocol Summary: VM7Luc4E2 cells were cultured in phenol red free assay medium containing 10% charcoal stripped FBS for 5 days prior to the assay. The cells were dispensed at 4,000 cells in 4uL of assay medium per well into white wall/solid-bottom 1536-well plates (Corning Life Sciences, Corning, NY) using a Multidrop Combi (Thermo Fisher Scientific Inc., Waltham, MA) dispenser. After the assay plates were incubated at 37C and 5% CO2 for 24hr, 1uL of 10.0nM (final concentration) ICI-182,780 or assay buffer was added using two separate tips of Flying Reagent Dispenser (FRD, Aurora Discovery, San Diego, CA). Then 23nL of compounds dissolved in DMSO at 15 concentrations and positive controls or DMSO only was transferred to the assay plates by a Pintool station (Wako, San Diego, CA). The assay plates were incubated at 37C and 5% CO2 for 22hr. For luciferase read, 4uL/well ONE-Glo reagent (Promega Corporation, Madison, WI) was added to each well using FRD and after 30min incubation at room temperature, luminescence signal was measured on ViewLux plate reader (PerkinElmer, Shelton, CT).
In general terms: qHTS replaces the single test concentration by a dilution series.
As to `CCCCC(CC)COCC1CO1` (stereo not given), the Potency entry is “inactive”.

For the compound `C#C[C@]1(O)CC[C@H]2[C@@H]3CCc4cc(OC)ccc4[C@H]3CC[C@@]21C`, the Potency was 137 nM (active) and 211 nM (active).

As to `O=C(Nc1ccc([N+](=O)[O-])cc1Cl)c1cc(Cl)ccc1O`, the activation was -10.6% [at 19 µM] (inactive) and the Potency is 77 nM (active).

`S=C(NC1CCCCC1)NC1CCCCC1`: the Potency result is “inactive”.

In the case of `COC(C)COC(C)COC(C)CO` (stereo not given), the Potency result was “inactive”.

For the compound `O=C(OCc1ccccc1)c1ccccc1O`, the Potency entry is “inactive”.

As for `O=C(Nc1ccc(Cl)cc1)Nc1ccc(Cl)c(Cl)c1`, the Potency entry was “inactive”.

Turning to `Nc1ncn([C@@H]2O[C@H](CO)[C@@H](O)[C@H]2O)c(=O)n1`, the Potency entry was “inactive”.

As to `CCCCOCCOCCO`, the Potency result was “inactive”.

As to `COc1ccc(OC)c(C(O)CNC(=O)CN)c1` (stereo not given), the Potency entry was “inactive”.

Turning to `CC(C)OC(=O)C(C)(C)Oc1ccc(C(=O)c2ccc(Cl)cc2)cc1`, the Potency result was “inactive”.

Consider `CCCCCCCCCCCO`, for which the Potency result was “inactive”.

Turning to `CN(C)CCC=C1c2ccccc2CCc2ccccc21`, the Potency result is “inactive”.

Take `CC(C)OC=O`: the Potency result is “inactive”.

In the case of `CN(C)CCN(Cc1cccs1)c1ccccn1`, the Potency entry was “inactive”.

On to `CC1=CC2C3CC(C=C3C)C2C1` (stereo not given), for which the Potency entry was “inactive”.

Take `O=C1OC2(c3cc(Br)c(O)c(Br)c3Oc3c2cc(Br)c(O)c3Br)c2c(Cl)c(Cl)c(Cl)c(Cl)c21`: the Potency entry was “inactive”.

For the compound `CC(=O)CC/C=C(\C)CCC=C(C)C`, the Potency entry was “inactive”.

In the case of `CC(C)OB(OC(C)C)OC(C)C`, the Potency entry is “inactive”.

As to `c1ccc2c(c1)Oc1ccccc1S2`, the Potency entry is “inactive”.

Consider `OC1CCCCCCCCCCC1`, for which the Potency entry is “inactive”.

On to `CCCCOCCOCCOCCO`, for which the Potency result was “inactive”.

With `Oc1ccc(O)cc1`, the Potency result was “inactive”.

In the case of `Cc1ccc(C)c(O)c1C`, the Potency result was “inactive”.

On to `O=C(c1ccccc1)c1ccc(O)cc1O`, for which the Potency was 19.7 µM (active) and 30.6 µM (active).

As to `CC(C)(C)NC(=O)[C@H]1CC[C@H]2[C@@H]3CC[C@H]4NC(=O)C=C[C@]4(C)[C@H]3CC[C@]12C`, the Potency entry is “inactive”.

As for `c1cc(N(CC2CO2)CC2CO2)ccc1OCC1CO1` (stereo not given), the Potency result is “inactive”.

Take `C=C(C)C(=O)OCCOC(=O)C(=C)C`: the Potency result is “inactive”.

Take `COc1cccc2c1C(=O)c1c(O)c3c(c(O)c1C2=O)C[C@@](O)(C(=O)CO)C[C@@H]3O[C@H]1C[C@H](N)[C@H](O)[C@H](C)O1`: the Potency entry was “inactive”.

Consider `CCC(C)(O)CCCC(C)C` (stereo not given), for which the Potency entry is “inactive”.

Take `CC(C(=O)O)c1cccc(C(=O)c2ccccc2)c1` (stereo not given): the Potency entry is “inactive”.

In the case of `O=C(O)c1ccccc1Nc1cccc(C(F)(F)F)c1`, the Potency entry is “inactive”.

With `C[C@]12CC[C@H]3[C@@H](CCC4=CC(=O)CC[C@@]43C)[C@@H]1CC[C@@H]2C(=O)CO`, the Potency entry was “inactive”.

In the case of `CCCCC(CC)COC(=O)c1ccc(N(C)C)cc1` (stereo not given), the Potency entry is “inactive”.

As for `CCCCNS(=O)(=O)c1ccccc1`, the Potency entry was “inactive”.

For `O=C(/C=C/C=C/c1ccc2c(c1)OCO2)N1CCCCC1`, the Potency result is “inactive and 2.17 µM (active)”.

Turning to `C=C(C)C1CC=C(C)CC1` (stereo not given), the Potency entry was “inactive”.

Take `O=C(/C=C/c1ccccc1)OCc1ccccc1`: the Potency result was “inactive”.

Turning to `Nc1ccc(Cl)cc1Cl`, the Potency result was “inactive”.
